Compounds with a hit are over-represented: about 14% of the library has one in this group of screens.
Giardia FBPA inh – Giardia lamblia aldolase inhibition. purified Giardia FBPA. Potency, µM (top dose mostly 59.6 µM), for the others: top-dose activity, negative = inhibition, hits mostly inhibitors. hit rate 0.71% among 290,000. AID 2451; also: potency is read from the fitted curve at half-maximal effect; % is scaled to controls: 0 for no effect and ±100 for the full control effect; nearly all actives have a fitted effect of over 55% in size
Target sequence (A8B2U2 whole entry, looked up): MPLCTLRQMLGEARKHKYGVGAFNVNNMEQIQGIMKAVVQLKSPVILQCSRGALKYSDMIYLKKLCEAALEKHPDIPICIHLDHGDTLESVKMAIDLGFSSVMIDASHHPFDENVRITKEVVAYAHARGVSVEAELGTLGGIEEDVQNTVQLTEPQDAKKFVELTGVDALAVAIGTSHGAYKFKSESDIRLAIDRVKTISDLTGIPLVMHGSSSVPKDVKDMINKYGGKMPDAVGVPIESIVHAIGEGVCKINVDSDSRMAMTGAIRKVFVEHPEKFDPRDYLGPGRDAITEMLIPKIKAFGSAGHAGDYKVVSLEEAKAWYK
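Giardia FBPA (40 nM reagent) was preincubated 10 min at RT with compound (up to 57.5 uM final), then substrate plus GAPDH/TPI/NAD/arsenate coupling system with diaphorase/resazurin was added; resorufin fluorescence (525/598 nm) was read after 20 min.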
CHX counter – counter-screen hit for Shiga toxin inhibitors, cycloheximide | max response, % | cell reporter, cycloheximide protein synthesis inhibition counterscreen | hit rate 12% among 300,000; in the data active = max response mostly above about 13%, no sharp cut-off; inactive = mostly below about 14%; also: read at 38.3 µM for the half of the compounds with a filed dose; 0% is about no effect
Shiga inhibitor – inhibitors of Shiga toxin in Vero cells; Vero cells, Shiga toxin protein synthesis inhibition reporter; inhibition, % at 38.7 µM; hit rate 9.2% among 290,000; AID 2315; in the data active = inhibition mostly above about 28%, no sharp cut-off; inactive = mostly below about 43%; also: 0% is about no effect
NS1 inh – blocks influenza NS1 protein function; Potency, µM (highest dose often 46.1 µM), for inactives: at the highest dose activity, positive = more growth; hit rate 0.4% among 270,000; calls by dose curve; also: potency is read from the fitted curve at half-maximal effect; actives are rising curves; nearly all actives have a fitted effect of over 50% in size
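In this qHTS, NS1 from influenza A is expressed in budding yeast, where it slows growth. Cells are switched from glucose to 2% galactose medium (pH 6.0, -URA), treated with compound, and growth recovery is read at OD600.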
LmPK inh – LmPK (Leishmania mexicana) enzyme inhibition; purified LmPK, Kinase-Glo ATP luminescence, 1 h; Potency, µM (highest dose often 57.5 µM), inactives show at the highest dose activity change, negative = inhibition, actives largely listed as inhibitors; hit rate 0.37% among 290,000; AID 1721; also: potency is read from the fitted curve at half-maximal effect; % is scaled to controls: 0 for no effect and ±100 for the full control effect
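In 50 mM imidazole pH 7.2 with 7 mM MgCl2, LmPK (0.1 nM) turned over PEP (0.5 mM) and ADP (0.1 mM) for 1 h at room temperature. Luciferase read-out of ATP.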
An asterisk follows results filed as active. Unless noted, calls follow the shape of the dose curve; as a rule, active = well fitted curve in the direction sought with a large enough effect; inconclusive = small, poorly fitted or top-dose-only effect, or another doubt; inactive = no such curve, though single readings can be large; an effect the other way counts as inactive or inconclusive.

How did O=C(O)C[C@@H](CNC(=O)COc1ccc2ccc(=O)oc2c1)c1ccc(Cl)cc1 do in these assays?
CHX counter: -4; Shiga inhibitor: -5; NS1 inh: 9%; LmPK inh: -3%

What do the screens show for `Cc1cc(C)c2nc(N3CCC(C(=O)NCc4cccnc4)CC3)sc2c1`?
Giardia FBPA inh: 0%; CHX counter: 21*; Shiga inhibitor: 86*; LmPK inh: -2%

What do the screens show for `CCN(CC)CCCN(C(=O)c1ccc(F)cc1)c1nc(-c2ccc(OC)cc2)cs1`?
Giardia FBPA inh: inconclusive; CHX counter: -6; Shiga inhibitor: -2; NS1 inh: 15%; LmPK inh: -1%

How did CCOc1ccc(C(=O)Nc2cccc([N+](=O)[O-])c2)cc1Br do in these assays?
Giardia FBPA inh: -12%; CHX counter: 20*; Shiga inhibitor: 16; NS1 inh: 15%; LmPK inh: -5%

How did CC(C)(C)c1ccc(-c2nc(SCC(=O)Nc3ccc(Cl)cc3)[nH]c(=O)c2C#N)cc1 do in these assays?
CHX counter: 2; Shiga inhibitor: 32

Results for CCNC(=S)Nc1ccc(-c2nc3ccccc3[nH]2)cc1 ?
Giardia FBPA inh: -14%; CHX counter: 40*; Shiga inhibitor: 103*; LmPK inh: -10%

Results for c1ccc(CSc2nnc(-c3cccnc3)o2)cc1 ?
Giardia FBPA inh: -1%; CHX counter: 31*; Shiga inhibitor: 74*; NS1 inh: -18%; LmPK inh: 11%

How did O=C(CSc1nc(-c2ccccc2)cs1)NCc1ccco1 do in these assays?
Giardia FBPA inh: -9%; CHX counter: 22*; Shiga inhibitor: 44*; NS1 inh: -9%; LmPK inh: 1%

Results for COc1ccc(-c2ccc(C3C(C#N)=C(N)Oc4n[nH]c(C)c43)o2)cc1 (centres undefined) ?
Giardia FBPA inh: -7%; CHX counter: 23*; Shiga inhibitor: 20; NS1 inh: -9%; LmPK inh: -1%

Results for CN(C)c1ccc(/C=N/NC(=O)c2ccc3nc[nH]c3c2)cc1 ?
Giardia FBPA inh: -6%; CHX counter: 16*; Shiga inhibitor: 22*; NS1 inh: -6%; LmPK inh: -9%

How did CC(=O)N(C)c1ccc(NC(=O)Nc2ccccc2C)cc1 do in these assays?
Giardia FBPA inh: 0%; CHX counter: 39*; Shiga inhibitor: 82*; LmPK inh: inconclusive

Results for CC(C)(C)CNc1nc(C#N)nc(Nc2ccccc2)n1 ?
Giardia FBPA inh: -6%

How did Fc1ccc(Nc2ncnc3ccccc23)cc1 do in these assays?
Giardia FBPA inh: inconclusive; CHX counter: 22*; NS1 inh: -45%; LmPK inh: -9%

How did O=C(CSc1ccccc1)Nc1ccc(N2CCOCC2)c(F)c1 do in these assays?
CHX counter: 57*; Shiga inhibitor: 120*; NS1 inh: 9%; LmPK inh: -4%

How did O=C(CCCn1c(=S)[nH]c2cc3c(cc2c1=O)OCO3)NCCc1ccccc1Cl do in these assays?
CHX counter: 0; Shiga inhibitor: -2; NS1 inh: -15%; LmPK inh: 2%

Results for Cc1nc2ccccc2nc(C)c1=NO ?
Giardia FBPA inh: inconclusive; CHX counter: 51*; Shiga inhibitor: 114*; NS1 inh: -48%; LmPK inh: -6%

How did O=C(NN=C1CCCC1)c1ccc(O)cc1 do in these assays?
Giardia FBPA inh: -10%; CHX counter: 30*; Shiga inhibitor: 42*; NS1 inh: 6%; LmPK inh: -9%

Results for Cc1ccc(C(=O)Nc2ccc3nccnc3c2)cc1 ?
Giardia FBPA inh: -11%; CHX counter: 24*; Shiga inhibitor: 48*; NS1 inh: -76%; LmPK inh: -29%

What do the screens show for `O=C(Nc1nnc(SCc2cccc(F)c2)s1)c1ccco1`?
Giardia FBPA inh: 30%; CHX counter: 3; Shiga inhibitor: 20; LmPK inh: 1%

What do the screens show for `Cc1nc(NC(=O)c2ccccc2)sc1Cc1ccc2c(c1)OCO2`?
Giardia FBPA inh: 1%; CHX counter: 68*; Shiga inhibitor: 25*; NS1 inh: 1%; LmPK inh: 0%

What do the screens show for `O=C(NC1=NCCS1)c1ccccc1`?
Giardia FBPA inh: -1%; CHX counter: 17; Shiga inhibitor: 20; NS1 inh: 2%; LmPK inh: -6%

Results for COCCSc1nnc(NC(=O)C(C)(C)C)s1 ?
CHX counter: 59*; Shiga inhibitor: 111*; NS1 inh: 0%; LmPK inh: 1%

How did Nc1ccc(C(=O)O)cc1[N+](=O)[O-] do in these assays?
Giardia FBPA inh: -1%; CHX counter: -2; Shiga inhibitor: -6; LmPK inh: -3%

What do the screens show for `O=C(Oc1ccc(/C=N/Nc2ccccc2)cc1)c1ccccc1`?
Giardia FBPA inh: 0%; CHX counter: 22*; Shiga inhibitor: 75*; NS1 inh: -64%; LmPK inh: 1%

What do the screens show for `O=C(Nc1ccccc1)c1cnc2n(c1=O)CCS2`?
Giardia FBPA inh: 3%; CHX counter: 15; Shiga inhibitor: 47; NS1 inh: -30%; LmPK inh: -5%

Results for O=C(COC(=O)c1ccccn1)c1cccc(Br)c1 ?
Giardia FBPA inh: -12%; CHX counter: 5; Shiga inhibitor: 15; NS1 inh: 5%; LmPK inh: 0%

What do the screens show for `O=C1CCC(C(=O)Nc2cccc(Oc3ccccc3)c2)=NN1`?
Giardia FBPA inh: 0%; CHX counter: 15*; Shiga inhibitor: 16; LmPK inh: 3%

What do the screens show for `COc1ccc(C(=O)N2CCN(Cc3ccc4c(c3)OCO4)CC2)cc1[N+](=O)[O-]`?
Giardia FBPA inh: 8%; CHX counter: 15; Shiga inhibitor: -13; NS1 inh: 1%; LmPK inh: -1%

Results for COc1cc(C(=O)Nc2ccc(C(C)=O)cc2)c(Br)c(OC)c1OC ?
Giardia FBPA inh: -3%; CHX counter: 42*; Shiga inhibitor: 70*; NS1 inh: 12%; LmPK inh: -3%

What do the screens show for `NC(=O)COC(=O)c1ccc(-c2ccc(O)cc2)cc1`?
Giardia FBPA inh: 4%; CHX counter: 9; Shiga inhibitor: 17; NS1 inh: 3%; LmPK inh: 2%

What do the screens show for `O=C(NCCNc1ccc(Cl)cc1[N+](=O)[O-])c1ccccc1F`?
Giardia FBPA inh: -4%; CHX counter: 12*; Shiga inhibitor: 19; NS1 inh: -9%; LmPK inh: -3%

What do the screens show for `CS(=O)(=O)N(CC(=O)NCCSCc1ccccc1)c1ccccc1Br`?
Giardia FBPA inh: 1%; CHX counter: -1; Shiga inhibitor: -3; NS1 inh: -3%; LmPK inh: 5%

How did COc1ccc(-n2c(C)nc3c(cnn3-c3ccc(C)c(C)c3)c2=O)cc1 do in these assays?
Giardia FBPA inh: -7%; CHX counter: 1; Shiga inhibitor: -1; NS1 inh: -90%; LmPK inh: 4%

What do the screens show for `CC(=O)OC1CC[C@]2(C)C(=CCC3C4CCC(C(C)CCCC(C)C)[C@]4(C)CCC32)C1` (some centres undefined)?
Giardia FBPA inh: 2%

Results for Cc1ccc(/C=C\c2nccc3c2[nH]c2ccccc23)cc1 ?
Giardia FBPA inh: -7%; CHX counter: 33*; Shiga inhibitor: 59; NS1 inh: -44%; LmPK inh: -2%
